In the supplement of paper PMC8007513:
Structures can show the parent of a compound that is named as a salt. ± gives the standard error. Hit rate of the full screen: of about 1,300 compounds, about 130 (10%) showed an effect of 50% or more. This excerpt belongs to a sample that is enriched for strong results.

Test system: Trichoderma virens ATCC 9645
Test: growth yield (OD600) with compound + IPBC relative to untreated control; higher = less growth inhibition
Details: compound concentration: 100 uM, IPBC concentration: 200 ng/ml
In short: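 Trichoderma virens ATCC 9645 spores at 15,000 spores ml^−1 in potato dextrose broth were exposed in 96-well plates to library compounds at 100 μM final, with or without a biocide at 200 ng ml^−1. After growth at 30 °C, OD600 was read at 40 h and 72 h. Values are growth relative to the control without either agent, averaged over duplicate screens.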

Compound | growth yield (40 h) | growth yield (72 h)
CN(C)CCOC(c1ccccc1)c1ccccc1 [Diphenhydramine hydrochloride] + CCCCNC(=O)OCC#CI [3-iodo-2-propynyl butylcarbamate (IPBC)] | 87.2 ± 2.1% | 94 ± 2.1%
CN(C)CCOC(=O)COc1ccc(Cl)cc1 [Meclofenoxate hydrochloride] + CCCCNC(=O)OCC#CI [3-iodo-2-propynyl butylcarbamate (IPBC)] | 93.2 ± 3.3% | 96.7 ± 2.1%
CCCCN(CCCC)CCCOC(=O)c1ccc(N)cc1 [Butacaine] + CCCCNC(=O)OCC#CI [3-iodo-2-propynyl butylcarbamate (IPBC)] | 106 ± 9.2% | 105 ± 8.7%
CCN(CC)CCOC(=O)C(c1ccccc1)c1ccccc1 [Adiphenine hydrochloride] + CCCCNC(=O)OCC#CI [3-iodo-2-propynyl butylcarbamate (IPBC)] | 87.2 ± 1.4% | 92.8 ± 1.4%
CC(C)NNC(=O)c1ccncc1 [Iproniazide phosphate] + CCCCNC(=O)OCC#CI [3-iodo-2-propynyl butylcarbamate (IPBC)] | 89.3 ± 0.95% | 99 ± 0.84%
NNc1nncc2ccccc12 [Hydralazine hydrochloride] + CCCCNC(=O)OCC#CI [3-iodo-2-propynyl butylcarbamate (IPBC)] | 120 ± 6.8% | 125 ± 11%
CN(CCOc1ccc(CC2SC(=O)NC2=O)cc1)c1ccccn1 (centres undefined) [Rosiglitazone Hydrochloride] + CCCCNC(=O)OCC#CI [3-iodo-2-propynyl butylcarbamate (IPBC)] | 76.4 ± 7.5% | 82.6 ± 6.1%
C[C@]12CC[C@@H]3c4ccc(OC(=O)N(CCCl)CCCl)cc4CC[C@H]3[C@@H]1CC[C@@H]2O [Estramustine] + CCCCNC(=O)OCC#CI [3-iodo-2-propynyl butylcarbamate (IPBC)] | 97.8 ± 4.5% | 98.1 ± 4.7%
CC(=O)N(CC(C)C(=O)O)c1c(I)cc(I)c(N)c1I (centres undefined) [Iocetamic acid] + CCCCNC(=O)OCC#CI [3-iodo-2-propynyl butylcarbamate (IPBC)] | 107 ± 18% | 102 ± 11%
N[C@@H]1CCCCN(c2c(F)cc3c(=O)c(C(=O)O)cn(C4CC4)c3c2Cl)C1 [Besifloxacin hydrochloride] + CCCCNC(=O)OCC#CI [3-iodo-2-propynyl butylcarbamate (IPBC)] | 88.5 ± 2.7% | 88.1 ± 2.7%
Oc1ccc(OCc2ccccc2)cc1 [Monobenzone] + CCCCNC(=O)OCC#CI [3-iodo-2-propynyl butylcarbamate (IPBC)] | 50.7 ± 6.5% | 63 ± 4.3%
CCCOc1ccccc1-c1nc2[nH]nnc2c(=O)[nH]1 [Zaprinast] + CCCCNC(=O)OCC#CI [3-iodo-2-propynyl butylcarbamate (IPBC)] | 87.2 ± 0.79% | 98.7 ± 1.1%
CCC1(C)CC(=O)NC1=O (centres undefined) [Ethosuximide] + CCCCNC(=O)OCC#CI [3-iodo-2-propynyl butylcarbamate (IPBC)] | 94.8 ± 2.1% | 97.85 ± 0.94%
CCCOc1cc(N)ccc1C(=O)OCCN(CC)CC [Propoxycaine hydrochloride] + CCCCNC(=O)OCC#CI [3-iodo-2-propynyl butylcarbamate (IPBC)] | 86.7% | 88.73 ± 0.42%
COc1ccc(C(Cl)=C(c2ccc(OC)cc2)c2ccc(OC)cc2)cc1 [Chlorotrianisene] + CCCCNC(=O)OCC#CI [3-iodo-2-propynyl butylcarbamate (IPBC)] | 103 ± 17% | 101 ± 11%
COc1ccc(C(=O)NCc2ccc(OCCN(C)C)cc2)cc1OC [Itopride] + CCCCNC(=O)OCC#CI [3-iodo-2-propynyl butylcarbamate (IPBC)] | 107 ± 1.1% | 102%
CC/C(=C(\c1ccccc1)c1ccc(OCCN(C)C)cc1)c1ccccc1 [Tamoxifen citrate] + CCCCNC(=O)OCC#CI [3-iodo-2-propynyl butylcarbamate (IPBC)] | 3.34 ± 0.48% | 3.36 ± 0.63%
Cc1ccc(-c2cc(C(F)(F)F)nn2-c2ccc(S(N)(=O)=O)cc2)cc1 [Celecoxib] + CCCCNC(=O)OCC#CI [3-iodo-2-propynyl butylcarbamate (IPBC)] | 57.8 ± 0.64% | 78.76 ± 0.73%
CCN(CC)CCOc1ccc(C(=C(Cl)c2ccccc2)c2ccccc2)cc1 [Clomiphene citrate (Z,E)] + CCCCNC(=O)OCC#CI [3-iodo-2-propynyl butylcarbamate (IPBC)] | 3.02 ± 0.16% | 2.94%
CCCCOC(=O)c1ccc(N)cc1 [Butamben] + CCCCNC(=O)OCC#CI [3-iodo-2-propynyl butylcarbamate (IPBC)] | 53.53 ± 0.16% | 70.7 ± 3.4%
CN1CCN(C2=Nc3ccccc3Oc3ccc(Cl)cc32)CC1 [Loxapine succinate] + CCCCNC(=O)OCC#CI [3-iodo-2-propynyl butylcarbamate (IPBC)] | 71.8 ± 2.2% | 91.87 ± 0.84%
CN(C)CCOc1ccc(/C(=C(/CCCl)c2ccccc2)c2ccccc2)cc1 [Toremifene] + CCCCNC(=O)OCC#CI [3-iodo-2-propynyl butylcarbamate (IPBC)] | 3.49 ± 0.95% | 3.15 ± 0.42%
CCCCOC(=O)c1ccc(O)cc1 [Butylparaben] + CCCCNC(=O)OCC#CI [3-iodo-2-propynyl butylcarbamate (IPBC)] | 27.5 ± 1.8% | 46.9 ± 3.2%
CCN(CC)CCNC(=O)c1cc(Br)c(N)cc1OC [Bromopride] + CCCCNC(=O)OCC#CI [3-iodo-2-propynyl butylcarbamate (IPBC)] | 92.6 ± 14% | 93.8 ± 7.5%
C#C[C@]1(O)CC[C@H]2[C@@H]3[C@H](C)CC4=C(CCC(=O)C4)[C@H]3CC[C@@]21C [Tibolone] + CCCCNC(=O)OCC#CI [3-iodo-2-propynyl butylcarbamate (IPBC)] | 80.1 ± 2.9% | 90.09 ± 0.1%
CCN(CC)C(=O)N1CCN(C)CC1 [Diethylcarbamazine citrate] + CCCCNC(=O)OCC#CI [3-iodo-2-propynyl butylcarbamate (IPBC)] | 83.4 ± 2.4% | 94.1 ± 1.4%
COc1cc(C(=O)NCc2ccc(OCCN(C)C)cc2)cc(OC)c1OC [Trimethobenzamide hydrochloride] + CCCCNC(=O)OCC#CI [3-iodo-2-propynyl butylcarbamate (IPBC)] | 90.2 ± 1.3% | 91.3 ± 2.8%
